# PubChem BioAssay (NCATS)
# A number with no mark means an inactive call. Records with an inconclusive call do not appear. Active and inactive are the calls of the source. Unless noted, calls follow the shape of the dose curve; as a rule, active = well fitted curve in the direction sought with a large enough effect; inconclusive = small, poorly fitted or top-dose-only effect, or another doubt; inactive = no such curve, though single readings can be large; an effect the other way counts as inactive or inconclusive.
# What was measured:
# [1] = AP1 Signaling Pathway (AID 357; active = well fitted curve in either direction with a large enough effect, not every such curve was filed as active;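 also: ME-180 reporter cells stimulated with EGF at its EC50 level; % is scaled to controls: 0 for no effect and ±100 for the full control effect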); details: ME-180 AP-1-bla reporter, EGF-induced, beta-lactamase ratio, 5 h; at 7.69 µM (top of the series) unless noted
# Summary of the method: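 In this screen, ME-180 cells in Opti-MEM with 0.5% dialyzed FBS received EC50 EGF and compound titrations for 5 h. AP-1 reporter beta-lactamase was detected via CCF4 ratio, giving AC50 for positive and negative modulators.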
# [2] = target: Cytochrome P450 1A2 (Homo sapiens) (UniProt P05177); assay: p450-cyp1a2 (AID 410; calls by dose curve; also: potency is read from the fitted curve at half-maximal effect)
# Summary of the method: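 O-Demethylation of luciferin 6' methyl ether by human CYP1A2 is monitored as luciferase luminescence. Substrate sits at Km (100uM); enzyme is 20nM. Values are scaled to 57 uM furafylline as maximal inhibition.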
# [3] = NFAT Signaling Pathway (AID 444; active = well fitted curve in either direction with a large enough effect, not every such curve was filed as active;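 also: carbachol stimulus at about its EC50 of 1 µM final; % is scaled to controls: 0 for no effect and ±100 for the full control effect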); details: Jurkat NFAT-bla M1, carbachol, beta-lactamase ratio, 5 h; at 7.69 µM (top of the series) unless noted
# Summary of the method: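 Read-out: CCF4 FRET ratio (460 nm/530 nm) after 1 h RT dye loading, used for %activity and AC50 from titration series. Cells: Jurkat NFAT-β-lactamase/M1 line, treated with compound plus 1 uM carbachol for 5 h, 37 °C.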
# [4] = Stat Signaling Pathway (AID 446; active = well fitted curve in either direction with a large enough effect, not every such curve was filed as active;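 also: ME-180 cervical cancer cells given 40 pM IL-6 alongside compound; SIE-controlled beta-lactamase reporter measured as 460/530 nm FRET emission ratio; % is scaled to controls: 0 for no effect and ±100 for the full control effect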); details: ME-180 (cervical carcinoma) SIE beta-lactamase reporter, IL-6 stimulated, 5 h; at 7.69 µM (top of the series) unless noted
# Summary of the method: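 FRET read-out (405 nm excitation, 460/530 nm emission) of a beta-lactamase reporter under a STAT-inducible element in ME-180 cervical carcinoma cells. Cells with compound receive 40 pM IL-6 for 5 h. Values are normalised to AC90 stimulation and AC90 JAK-inhibitor controls.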
# [5] = target: Glucocorticoid receptor (Homo sapiens) (UniProt P04150); assay: GR-GFP Redistribution (AID 450;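 active = compounds whose dose series gives a full or clear partial fitted curve of increased nuclear translocation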; also: potency is read from the fitted curve at half-maximal effect); details: U2OS GR-GFP nuclear translocation, laser cytometry, 2 h
# Sequence of Glucocorticoid receptor (Homo sapiens) (P04150 whole entry, looked up, the tested form may be a part): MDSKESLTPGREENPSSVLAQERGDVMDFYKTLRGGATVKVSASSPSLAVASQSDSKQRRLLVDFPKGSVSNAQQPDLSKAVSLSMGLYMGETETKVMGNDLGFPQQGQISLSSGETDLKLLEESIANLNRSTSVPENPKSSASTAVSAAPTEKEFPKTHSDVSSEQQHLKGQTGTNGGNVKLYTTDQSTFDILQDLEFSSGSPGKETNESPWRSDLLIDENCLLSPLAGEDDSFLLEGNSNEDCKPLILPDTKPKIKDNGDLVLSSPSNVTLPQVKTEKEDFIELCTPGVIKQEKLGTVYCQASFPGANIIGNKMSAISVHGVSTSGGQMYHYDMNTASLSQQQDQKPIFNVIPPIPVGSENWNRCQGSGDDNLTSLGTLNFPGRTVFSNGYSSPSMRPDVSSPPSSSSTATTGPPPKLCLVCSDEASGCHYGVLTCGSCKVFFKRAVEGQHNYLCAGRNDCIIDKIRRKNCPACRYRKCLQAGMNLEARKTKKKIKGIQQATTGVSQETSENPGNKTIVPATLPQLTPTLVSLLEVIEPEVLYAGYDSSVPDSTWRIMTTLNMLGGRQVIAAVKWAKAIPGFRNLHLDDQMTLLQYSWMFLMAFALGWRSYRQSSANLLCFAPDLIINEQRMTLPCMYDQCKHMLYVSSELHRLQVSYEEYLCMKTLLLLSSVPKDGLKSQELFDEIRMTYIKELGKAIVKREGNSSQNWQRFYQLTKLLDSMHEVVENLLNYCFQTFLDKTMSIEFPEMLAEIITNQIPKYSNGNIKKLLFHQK
# [6] = target: Glucocorticoid receptor (Homo sapiens) (UniProt P04150); assay: GR-EFC Redistribution (AID 451; calls by dose curve; also: potency is read from the fitted curve at half-maximal effect); details: CHO-K1 GR-EFC translocation, beta-gal luminescence, 2 h
# Summary of the method: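 Translocation of GR-ED fusion to nuclear EA restores b-gal, read by luminescence after 1 h room-temperature detection. Engineered CHO-K1 biosensor cells, 1,000/well, exposed 2 h at 37 C to titrations up to 46 uM final.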
# [7] = target: 3',5'-cyclic-AMP phosphodiesterase 4B (Homo sapiens) (UniProt Q07343); assay: qHTS Assay for Inhibitors of PDE-IV (AID 607; active = well fitted activation curve with a large enough effect in the main read-out, with a control signal flat, not every such curve was filed as active; also: % of control where 0% means no effect)
# Sequence of 3',5'-cyclic-AMP phosphodiesterase 4B (Homo sapiens) (Q07343 whole entry, looked up): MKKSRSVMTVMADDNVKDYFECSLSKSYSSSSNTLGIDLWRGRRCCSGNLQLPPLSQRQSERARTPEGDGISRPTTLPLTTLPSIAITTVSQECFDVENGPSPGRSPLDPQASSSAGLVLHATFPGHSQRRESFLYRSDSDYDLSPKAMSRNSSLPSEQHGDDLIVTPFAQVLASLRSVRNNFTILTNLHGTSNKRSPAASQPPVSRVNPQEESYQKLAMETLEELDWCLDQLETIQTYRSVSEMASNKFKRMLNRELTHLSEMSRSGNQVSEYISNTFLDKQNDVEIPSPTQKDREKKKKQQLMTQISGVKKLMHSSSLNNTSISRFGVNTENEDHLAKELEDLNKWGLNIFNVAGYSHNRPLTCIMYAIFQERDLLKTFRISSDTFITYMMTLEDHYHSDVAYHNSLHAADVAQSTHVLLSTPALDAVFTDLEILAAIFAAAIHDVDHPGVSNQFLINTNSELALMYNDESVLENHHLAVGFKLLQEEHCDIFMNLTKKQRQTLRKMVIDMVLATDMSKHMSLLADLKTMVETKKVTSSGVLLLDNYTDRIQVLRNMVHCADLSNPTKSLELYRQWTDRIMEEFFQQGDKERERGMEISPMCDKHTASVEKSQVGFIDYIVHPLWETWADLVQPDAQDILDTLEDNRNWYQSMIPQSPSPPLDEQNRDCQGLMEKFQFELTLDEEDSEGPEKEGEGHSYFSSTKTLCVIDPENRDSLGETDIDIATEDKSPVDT
# Summary of the method: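 Cell-based read-out of cAMP via a modified cyclic nucleotide-gated channel and membrane potential dye (535/590 nm) in HEK293 cells expressing PDE4 endogenously. Compounds tested up to 22.9 uM final; 100 uM RO 20-1724 reference.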
# [8] = target: Guanine nucleotide-binding protein G(i) subunit alpha-1 (Homo sapiens) (UniProt P63096); assay: qHTS Assay for Inhibitors of RGS12 GoLoco Motif Activity (Green Fluorophore) (AID 879);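 also: 0% = labeled peptide with Gαi1 and full inhibition = labeled peptide alone without protein; negative values mean loss of peptide binding seen as reduced polarization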
# Sequence of Guanine nucleotide-binding protein G(i) subunit alpha-1 (Homo sapiens) (P63096 whole entry, looked up): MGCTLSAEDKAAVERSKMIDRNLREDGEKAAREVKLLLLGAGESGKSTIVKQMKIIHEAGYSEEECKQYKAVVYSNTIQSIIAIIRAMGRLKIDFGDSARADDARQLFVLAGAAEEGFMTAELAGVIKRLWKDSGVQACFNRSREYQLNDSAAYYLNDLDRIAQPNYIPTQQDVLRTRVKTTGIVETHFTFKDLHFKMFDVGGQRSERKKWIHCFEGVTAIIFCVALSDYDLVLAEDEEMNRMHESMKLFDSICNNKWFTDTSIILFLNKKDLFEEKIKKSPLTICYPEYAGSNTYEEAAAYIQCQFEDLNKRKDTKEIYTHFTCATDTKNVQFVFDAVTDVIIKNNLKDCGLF
# Summary of the method: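 A drop in FITC polarization marked displacement of the FITC-tagged RGS12 GoLoco peptide (10 nM) from Gαi1 (50 nM). Compounds were incubated 10 min at room temperature in Tris pH 7.5 buffer containing 150 mM NaCl, 0.1 mM GDP and 0.05% NP40; unlabeled peptide titration served as control.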
# [9] = target: Cytochrome P450 3A4 (Homo sapiens) (UniProt P08684); assay: qHTS Assay for Activators of Cytochrome P450 3A4 (AID 885); also: nearly all actives have a fitted effect of over 65% in size
# Sequence of Cytochrome P450 3A4 (Homo sapiens) (P08684 whole entry, looked up): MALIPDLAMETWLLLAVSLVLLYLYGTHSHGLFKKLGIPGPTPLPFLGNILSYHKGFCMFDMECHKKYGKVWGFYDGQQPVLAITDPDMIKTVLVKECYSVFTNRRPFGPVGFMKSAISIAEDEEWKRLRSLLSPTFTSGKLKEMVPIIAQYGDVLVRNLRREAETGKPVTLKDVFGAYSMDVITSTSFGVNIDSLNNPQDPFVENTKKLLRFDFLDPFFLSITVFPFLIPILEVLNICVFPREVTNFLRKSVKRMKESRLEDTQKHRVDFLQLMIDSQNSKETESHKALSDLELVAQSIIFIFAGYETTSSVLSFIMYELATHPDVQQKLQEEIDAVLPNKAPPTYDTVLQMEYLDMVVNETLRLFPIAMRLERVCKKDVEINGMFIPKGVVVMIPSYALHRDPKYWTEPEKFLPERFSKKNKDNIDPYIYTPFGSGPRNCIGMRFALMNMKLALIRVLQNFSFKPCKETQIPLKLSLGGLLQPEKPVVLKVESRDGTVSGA
# Summary of the method: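 Luminescent readout of luciferin formed from 25 uM Luciferin-PPXE (KM level) by 20 nM CYP3A4 in 200 mM KPO4, with 60 min NADPH-driven reaction at room temperature after 10 min compound exposure. Ketoconazole (57 uM) defined 100% inhibition.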
# [10] = qHTS Assay for Identification of Small Molecule Antagonists for Thrombopoietin (TPO) Signaling Pathway (AID 918); details: TPO-dependent cell signaling reporter, antagonist mode; also: potency is read from the fitted curve at half-maximal effect; nearly all actives have a fitted effect of over 60% in size
# Summary of the method: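 Inhibitors of TPO signaling are sought by stimulating IL-3-starved murine Ba/F3 cells (human TPO receptor, Glycoprotein IIb-driven luciferase) with TPO at its EC50 of 26 pM alongside compound. After 24 hrs at 37 C, reporter luminescence is measured.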
# [11] = target: Muscarinic acetylcholine receptor M1 (Rattus norvegicus) (UniProt P08482); assay: qHTS Assay for Antagonists of Acetylcholine Muscarinic M1 Receptor: Kinetic Measurement of Intracellular Calcium Response (AID 943); also: potency is read from the fitted curve at half-maximal effect; nearly all actives have a fitted effect of over 75% in size
# Sequence of Muscarinic acetylcholine receptor M1 (Rattus norvegicus) (P08482 whole entry, looked up): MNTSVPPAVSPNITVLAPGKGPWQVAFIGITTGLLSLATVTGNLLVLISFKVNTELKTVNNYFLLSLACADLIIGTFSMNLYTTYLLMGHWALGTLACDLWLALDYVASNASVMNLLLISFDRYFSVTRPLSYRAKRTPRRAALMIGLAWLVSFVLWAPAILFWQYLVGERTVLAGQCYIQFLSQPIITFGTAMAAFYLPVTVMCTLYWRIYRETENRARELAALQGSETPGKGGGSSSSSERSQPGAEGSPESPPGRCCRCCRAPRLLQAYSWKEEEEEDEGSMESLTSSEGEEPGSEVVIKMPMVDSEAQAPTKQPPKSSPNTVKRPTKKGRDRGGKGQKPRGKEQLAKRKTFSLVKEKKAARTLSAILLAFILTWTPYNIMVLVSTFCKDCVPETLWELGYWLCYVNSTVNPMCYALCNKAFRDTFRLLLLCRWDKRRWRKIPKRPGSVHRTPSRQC
# Summary of the method: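 Antagonism is measured as inhibition of the carbachol-evoked calcium rise in CHO cells transfected with rat M1. Cells are dye-loaded, exposed to compound for 10 min, then stimulated with 100 nM carbachol (EC80).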
# [12] = target: Muscarinic acetylcholine receptor M1 (Rattus norvegicus) (UniProt P08482); assay: qHTS Assay for Antagonists of Acetylcholine Muscarinic M1 Receptor: Measurement of IP-One Response (AID 944); also: potency is read from the fitted curve at half-maximal effect; nearly all actives have a fitted effect of over 75% in size
# Summary of the method: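 Antagonist mode with rat M1 receptor transfected into CHO cells. Compound is added first for 10 min, carbachol at its EC80 follows for 30 min, and lysis reagents then allow TR-FRET detection of accumulated IP1.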
# [13] = target: Pyruvate kinase (Leishmania mexicana) (UniProt Q27686); assay: qHTS Validation Assay for Inhibitors of Leishmania Mexicana Pyruvate Kinase (AID 945);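 also: 0% = DMSO only neutral control wells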
# Summary of the method: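 Luminescent ATP detection (PKLight) after a 1 h room-temperature reaction of 0.2 nM LmPYK E451W mutant with 0.5 mM PEP and 0.1 mM ADP at pH 7.2. Activity is normalized to DMSO-only control wells.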
# [14] = target: Pyruvate kinase PKM (Homo sapiens) (UniProt P14618); assay: qHTS Assay for Activators of Human Muscle Pyruvate Kinase (AID 954; active = well fitted curve in the direction sought with a large enough effect, not every such curve was filed as active;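 also: 0% = uninhibited enzyme and -100% = no enzyme or full thiadiazolimine inhibition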)
# Summary of the method: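 ATP production by PKM2 detected via luciferase luminescence after 1 h room-temperature reaction (0.1 nM enzyme, PEP at Km 0.5 mM, ADP 0.1 mM, pH 7.2 imidazole buffer). Inhibition scaled to no-enzyme control; activation referenced to 0.3 nM enzyme wells.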
# [15] = target: Alpha-galactosidase A (Homo sapiens) (UniProt P06280); assay: Counterscreen for Glucocerebrosidase Inhibitors: qHTS Assay for Human alpha-Galactosidase at pH 4.5 (AID 992); also: 0% is about no effect
# Sequence of Alpha-galactosidase A (Homo sapiens) (P06280 whole entry, looked up): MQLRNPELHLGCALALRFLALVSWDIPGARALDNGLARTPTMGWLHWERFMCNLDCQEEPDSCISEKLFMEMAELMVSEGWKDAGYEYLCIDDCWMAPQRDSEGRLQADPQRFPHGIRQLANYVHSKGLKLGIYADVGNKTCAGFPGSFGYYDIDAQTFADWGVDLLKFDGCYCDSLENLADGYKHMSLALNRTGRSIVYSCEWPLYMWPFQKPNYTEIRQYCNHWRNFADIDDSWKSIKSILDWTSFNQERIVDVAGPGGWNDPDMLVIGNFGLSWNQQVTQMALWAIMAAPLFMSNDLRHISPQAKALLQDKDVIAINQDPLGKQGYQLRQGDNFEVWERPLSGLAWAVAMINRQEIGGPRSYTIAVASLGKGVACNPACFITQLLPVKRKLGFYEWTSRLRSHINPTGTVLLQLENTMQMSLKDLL
# Summary of the method: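 Fluorogenic 1536-well qHTS at pH 4.5 (citrate, Tween-20): 2 nM enzyme, 80 uM 4-MU-alpha-galactoside, 20 min room temperature, NaOH/glycine stop. Titration 0.7 nM to 77 uM, data normalized to no-enzyme and full-activity controls, Hill-fitted AC50.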
# [16] = target: alpha-glucosidase (Oryza sativa, rice) (UniProt Q653V4); assay: Counterscreen for Glucocerebrosidase Inhibitors: qHTS Assay for Rice alpha-Glucosidase at pH 5.0 (AID 997);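 also: 0% = full activity with enzyme and -100% = basal without enzyme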
# Summary of the method: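 Endpoint fluorogenic assay at pH 5.0: compounds (0.7 nM to 77 uM) titrated against 4 nM rice enzyme and 400 uM 4-MU-alpha-glucoside for 20 min at room temperature; NaOH/glycine stop, read ex 365/em 440 nm, Hill-fitted AC50.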
# [17] = Validation of Assay for Modulators of Lamin A Splicing (AID 1459; active = well fitted curve in the direction sought with a large enough effect in the signal ratio; the % refers to the signal ratio;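 also: cells exposed to compound for two days before reading; 0% is about no effect; ratio rise marks activators and ratio drop marks inhibitors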)
# Summary of the method: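 HeLa S3 lamin A-EGFP/DsRed2 stable clone, 600 cells/well, Opti-MEM 2% FBS; compounds by pin tool; 48 hrs, 37 °C/5% CO2; Acumen 488 nm scan, objects 10-100 um; GFP/RFP intensity ratio.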
# [18] = target: DNA repair nuclease/redox regulator APEX1 (Homo sapiens) (UniProt P27695); assay: qHTS Validation Assay for Inhibitors of the Human Apurinic/apyrimidinic Endonuclease 1 (APE1) (AID 1705;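 also: TAMRA fluorescence gain over two minutes as APE1 cuts a quenched THF abasic duplex; % is scaled to controls: 0 for no effect and ±100 for the full control effect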)
# Summary of the method: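 qHTS, 1536-well. APE1 + cpd 15 min RT → 50 nM TAMRA/BHQ-2 THF-abasic dsDNA substrate → kinetic fluorescence, 3 reads/60 s; delta(read3−read1) = reaction progress. No-enzyme buffer = negative control.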
# [19] = Counterscreen for APE1 Inhibitors: Fluorescent Dye Displacement Validation Assay (AID 1707);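 also: plate controls were ThO with dsDNA and no compound for no effect and ThO without dsDNA for full effect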
# Summary of the method: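 Counterscreen flags promiscuous DNA binders: compounds displacing ThO from duplex DNA (abasic THF site, 50 nM) reduce 540 nm emission (480 nm excitation). ThO 250 nM final; Tris-HCl pH 7.5 with NaCl, MgCl2 and Tween-20.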
# [20] = target: Endonuclease 4 (Escherichia coli (strain K12)) (UniProt P0A6C1); assay: Counterscreen for APE1 Inhibitors: qHTS Validation Assay for Inhibitors of Endonuclease IV (AID 1708); also: % is scaled to controls: 0 for no effect and ±100 for the full control effect
# Summary of the method: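 Incision of a double-stranded 50 nM TAMRA/BHQ-2 abasic substrate was followed kinetically (525/598 nm, reads every 60 s) after 15 min enzyme–compound preincubation with 2 nM EndoIV in pH 7.5 Tris buffer with MgCl2, DTT and Tween-20; concentration-response format.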
# [21] = qHTS for differential inhibitors of proliferation of Plasmodium falciparum line 7G8 (AID 1815);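 also: potency is read from the fitted curve at half-maximal effect; parasite growth measured after three days of incubation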
# [22] = qHTS for differential inhibitors of proliferation of Plasmodium falciparum line GB4 (AID 1816); details: Potency: Plasmodium falciparum GB4 proliferation inhibition;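 also: potency is read from the fitted curve at half-maximal effect; parasite growth measured after 72 h incubation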
# [23] = qHTS for differential inhibitors of proliferation of Plasmodium falciparum line 3D7 (AID 1876); also: potency is read from the fitted curve at half-maximal effect
# [24] = qHTS for differential inhibitors of proliferation of Plasmodium falciparum line D10 (AID 1877);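 also: potency is read from the fitted curve at half-maximal effect; parasites grown with compound for 72 h before DNA staining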
# [25] = qHTS for differential inhibitors of proliferation of Plasmodium falciparum line W2 (AID 1883); details: Potency: Plasmodium falciparum W2 proliferation inhibition;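 also: potency is read from the fitted curve at half-maximal effect; parasites grown with compound for 72 h before lysis and staining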
# [26] = qHTS for differential inhibitors of proliferation of Plasmodium falciparum line HB3 (AID 1886); details: Potency: Plasmodium falciparum HB3 proliferation inhibition;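 also: potency is read from the fitted curve at half-maximal effect; parasites grown with compound for 72 h before SYBR Green readout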
# [27] = target: Ferritin light chain (Equus caballus) (UniProt P02791); assay: qHTS Validation Assay for Identification of Novel General Anesthetics (AID 2323); also: % is scaled to controls: 0 for no effect and ±100 for the full control effect
# Sequence of Ferritin light chain (Equus caballus) (P02791 2-175 limits assumed): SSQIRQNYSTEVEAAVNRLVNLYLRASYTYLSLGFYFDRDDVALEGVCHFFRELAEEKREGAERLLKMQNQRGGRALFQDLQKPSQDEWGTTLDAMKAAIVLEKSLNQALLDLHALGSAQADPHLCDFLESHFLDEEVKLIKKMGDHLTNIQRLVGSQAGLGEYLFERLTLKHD
# Summary of the method: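 Fluorescence at 535 nm (excitation 380 nm) reported loss of 1-AMA binding to horse-spleen apoferritin (10 uM) in PBS with 50% saturated 1-aminoanthracene, after 10 min room-temperature incubation with compound; values from Hill fits of normalized response.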
# [28] = target: ATP-dependent DNA helicase Q1 (Homo sapiens) (UniProt P46063); assay: qHTS Validation Assay for Inhibitors of RecQ-Like Dna Helicase 1 (RECQ1) (AID 2353);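 also: plate controls were DMSO vehicle for no effect and enzyme-free control for full effect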
# Sequence of ATP-dependent DNA helicase Q1 (Homo sapiens) (P46063 whole entry, looked up): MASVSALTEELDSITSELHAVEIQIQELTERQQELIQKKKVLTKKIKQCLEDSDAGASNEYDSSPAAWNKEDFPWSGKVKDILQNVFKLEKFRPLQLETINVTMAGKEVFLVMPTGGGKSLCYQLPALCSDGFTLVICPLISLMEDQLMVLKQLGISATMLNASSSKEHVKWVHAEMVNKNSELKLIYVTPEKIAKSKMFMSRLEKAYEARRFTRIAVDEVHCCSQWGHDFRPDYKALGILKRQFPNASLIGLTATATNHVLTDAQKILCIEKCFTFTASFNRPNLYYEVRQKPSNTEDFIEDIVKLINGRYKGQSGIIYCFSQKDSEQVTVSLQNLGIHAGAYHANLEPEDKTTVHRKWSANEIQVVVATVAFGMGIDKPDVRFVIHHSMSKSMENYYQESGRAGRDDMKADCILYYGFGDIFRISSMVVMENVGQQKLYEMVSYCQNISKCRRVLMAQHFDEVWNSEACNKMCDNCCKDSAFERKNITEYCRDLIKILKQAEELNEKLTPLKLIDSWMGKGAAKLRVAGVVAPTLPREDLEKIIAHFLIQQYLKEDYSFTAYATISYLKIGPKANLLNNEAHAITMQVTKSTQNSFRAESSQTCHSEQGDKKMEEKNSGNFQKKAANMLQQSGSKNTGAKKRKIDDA
# Summary of the method: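 RECQ1T1 50 nM; forked duplex (20 bp + 30-nt ss tails) 200 nM, ATP 2 mM final; pH 8.0, 2 mM MgCl2, 2.5 ug/ml poly(dI-dC); 15 min compound preincubation; discontinuous kinetic read over 2 h at RT.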
# [29] = Quantitative high throughput screen for delayed death inhibitors of the malarial parasite plastid, 48 hour incubation (AID 488752); also: potency is read from the fitted curve at half-maximal effect; nearly all actives have a fitted effect of over 65% in size
# Summary of the method: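 First, compound was pinned into RPMI 1640 medium containing 0.5% Albumax. Next, reporter-parasite-infected erythrocytes were added to 2% hematocrit and 0.1% parasitemia. After 48 h at 37 C under 5% CO2, luciferase detection reagent was added and luminescence read.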
# [30] = target: M-phase phosphoprotein 8 (Homo sapiens) (UniProt Q99549); assay: qHTS Validation Assay for Inhibitors for MPP8 Chromodomain Interactions with Methylated Histone Tails (AID 488949);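 also: 50 nM MPP8 with 50 nM peptide preformed then compounds added for 30 min; AlphaScreen signal from MPP8 chromodomain bound to biotinylated H3K9me3 peptide; top concentration of the series differs between compounds; % is scaled to controls: 0 for no effect and ±100 for the full control effect; nearly all actives have a fitted effect of over 55% in size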
# Summary of the method: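 50 nM MPP8 + 50 nM b-H3K9me3 peptide, PBS pH 7.4/0.01% Tween-20, 30 min RT; + cpd 30 min RT; + AlphaScreen donor/Ni-chelate acceptor beads 10 ug/mL final, 30 min dark; luminescence read.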
# [31] = target: Thyrotropin receptor (Homo sapiens) (UniProt P16473); assay: qHTS Assay for Antagonists of the Thyroid Stimulating Hormone Receptor (AID 488980); also: 0% is about no effect
# Summary of the method: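 Readout is cAMP by HTRF competition between cellular cAMP and cAMP-d2 for a cryptate-labelled antibody. Antagonism was assessed in TSHR-transfected HEK293 cells stimulated with 4 nM TSH (EC80, final) in the presence of RO 20-1724.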
# [32] = target: Thyrotropin-releasing hormone receptor (Homo sapiens) (UniProt P34981); assay: qHTS for Small Molecule Agonists and Allosteric Enhancers of Human TRH Receptor: Validation Screen for Agonists (AID 493127;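 active = calcium activation more than 3 SD above the typical response in the agonist read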;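 also: intracellular calcium rise by fluo-8 fluorescence before TRH EC20 addition; 0% is about no effect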); details: TRH receptor agonist cell assay; at 2 µM; active compounds read high
# Sequence of Thyrotropin-releasing hormone receptor (Homo sapiens) (P34981 whole entry, looked up): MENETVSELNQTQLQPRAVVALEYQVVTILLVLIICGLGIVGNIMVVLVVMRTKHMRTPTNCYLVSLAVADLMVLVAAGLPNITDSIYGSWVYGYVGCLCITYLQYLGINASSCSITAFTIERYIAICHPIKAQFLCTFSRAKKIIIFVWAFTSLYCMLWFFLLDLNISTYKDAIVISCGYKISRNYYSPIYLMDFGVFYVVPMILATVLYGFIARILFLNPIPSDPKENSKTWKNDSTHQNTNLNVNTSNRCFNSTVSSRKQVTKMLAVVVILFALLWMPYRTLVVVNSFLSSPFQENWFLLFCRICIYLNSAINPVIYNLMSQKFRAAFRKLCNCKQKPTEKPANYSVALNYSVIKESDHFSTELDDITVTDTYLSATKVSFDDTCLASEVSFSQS
# Summary of the method: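 Compounds are added by online pintool to dye-loaded TRHR cells while fluorescence is recorded every second. A rise in calcium signal during the agonist read marks activation; a later 10 nM TRH addition (EC20) serves the separate enhancer mode.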
# [33] = target: Galactokinase (Homo sapiens) (UniProt P51570); assay: qHTS Validation Assay for Inhibitors of Human Galactokinase (GALK) (AID 493189); also: 0% is about no effect
# Sequence of Galactokinase (Homo sapiens) (P51570 whole entry, looked up): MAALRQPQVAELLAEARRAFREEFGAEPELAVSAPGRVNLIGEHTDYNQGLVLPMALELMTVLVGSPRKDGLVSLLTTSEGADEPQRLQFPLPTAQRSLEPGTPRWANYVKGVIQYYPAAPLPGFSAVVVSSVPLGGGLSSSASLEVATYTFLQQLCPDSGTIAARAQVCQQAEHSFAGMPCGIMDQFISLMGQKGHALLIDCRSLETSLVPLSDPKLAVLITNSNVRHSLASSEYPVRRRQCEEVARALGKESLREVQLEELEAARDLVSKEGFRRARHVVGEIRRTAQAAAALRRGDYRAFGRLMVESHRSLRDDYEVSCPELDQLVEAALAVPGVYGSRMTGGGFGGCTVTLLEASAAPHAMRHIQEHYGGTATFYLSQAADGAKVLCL
# Summary of the method: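 5 nM GALK / 100 uM galactose / 35 uM ATP, 20 mM HEPES pH8.0, 5 mM MgCl2, 60 mM NaCl, 1 mM DTT, 0.01% BSA (final). RT 1 h; Kinase-Glo Plus luminescence.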
smiles,measurement,setting,value
NCCCCNS(=O)(=O)c1cccc2c(Cl)cccc12,"activity change, negative = inhibition",[1],-2.83% [at 38 µM]
same,Potency,[2],15.8 µM (active)
same,"activity change, negative = inhibition",[3],-12.9% [at 38 µM]
same,"activity, negative = inhibition",[4],3.48% [at 38 µM]
same,Potency,[5],> 46 µM
same,Potency,[6],> 46 µM
same,Potency,[7],inactive
same,outcome,[8],inactive
same,Potency,[9],inactive
same,Potency,[10],10 µM (active)
same,Potency,[11],14.1 µM (active)
same,Potency,[12],17.8 µM (active)
same,Potency,[13],inactive
same,outcome,[14],inactive
same,outcome,[15],inactive
same,outcome,[16],inactive
same,outcome,[17],inactive
same,Potency,[18],inactive
same,Potency,[19],inactive
same,outcome,[20],inactive
same,Potency,[21],8.91 µM (active)
same,Potency,[22],10 µM (active)
same,Potency,[23],8.91 µM (active)
same,Potency,[24],10 µM (active)
same,Potency,[25],11.2 µM (active)
same,Potency,[26],12.6 µM (active)
same,outcome,[27],inactive
same,Potency,[28],inactive
same,Potency,[29],14.7 µM (active)
same,Potency,[30],inactive
same,outcome,[31],inactive
same,activation,[32],0.5%
same,outcome,[33],inactive
